# Dicer processing = inhibitors of Dicer pre-microRNA processing, primary screen, biochemical, cat-ELCCA, chemiluminescence. cat-ELCCA pre-miR-21 Dicer processing; stronger effect = higher value. z-score at 25 µM. 47,000 tested, 6% active. AID 1347074, 2019; in the data active = z-score above about 3, passing the limit was not always enough;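 note: plate controls were vehicle for no effect and no enzyme for full effect; higher signal means more uncleaved substrate so more Dicer inhibition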
# * marks the source's active call; other numbers are inactive results. The sample as a whole holds a higher share of hits than the screen did.
SMILES,Dicer processing
Cc1ccc2nc(S/C=C/C(=O)c3cccc(Br)c3)[nH]c2c1,3.5*
O=c1oc(/C=C/c2ccccc2)nc2sc3c(c12)CCC3,4.8*
O=C(CSc1nc2ccccc2nc1SCC(=O)N1CCOCC1)N1CCOCC1,1.5
CCOC(=O)COc1ccc2c(=O)c(Oc3cccc(C)c3)c(C(F)(F)F)oc2c1,-0.9
CCOc1ccccc1/C=C1N=C(/C=C/c2ccccc2)OC/1=O,2
CC(C)(C)SCCN=C(Nc1ccc(Cl)cc1)c1ccccc1Cl,-2.7
CCOc1cc(C(F)(F)F)cnc1C(=N)N,0.92
N/C(=N\NS(=O)(=O)c1cc(C(F)(F)F)cc(C(F)(F)F)c1)c1ccccn1,1
CCOC(=O)c1ccc(Oc2nc(N(C)C)nc(N(C)C)n2)cc1,1.7
Nc1cc(=O)[nH]n1C1CCN(c2ccccc2)CC1,3.2*
COC(=O)C1=C(C(=O)OC)SC(=C2C(=S)C(C)(C)Nc3c(OC)cccc32)S1,-2.1
Cc1nn(C(=O)Nc2cccc(Cl)c2)c(C)c1Cc1csc2ccc(Cl)cc12,0.71
O=C(c1ccco1)c1cn(CCOc2ccccc2Cl)c2ccccc12,-0.03
CCOC(=O)C(NC(=O)c1cccc(C)c1)(Nc1cc(C)on1)C(F)(F)F (configuration not stated),-0.9
Cc1cc(C)n(CC(O)Cn2c(C)c(C)c3ccccc32)n1 (configuration not stated),0.55
O=C(O)CCC(=O)c1ccc(Cl)cc1,-0.17
CCc1ccc(CNc2nc3ccccc3n2CCN(CC)CC)cc1,3.3*
Fc1ccc(OCc2nnc3n2N=C(c2ccc(Br)cc2)CS3)cc1,-1
NNC(=O)c1[nH]c2ccc([N+](=O)[O-])cc2c1-c1ccccc1,-1.7
O=C1c2oc3ccccc3c(=O)c2C(c2ccc(O)cc2)N1c1ccccn1 (configuration not stated),5.1*
CCOC(=O)COc1nc(C)cc(C)c1C#N,-1.6
Cc1cc(C)cc(N/C=C(\C#N)S(=O)(=O)c2ccc(Cl)cc2)c1,-1.1
O=C(NNC(=O)Nc1ccc(OC(F)(F)F)cc1)Nc1ccc(OC(F)(F)F)cc1,0.17
CC(C)(C)c1ccc(N2C(=O)CC(C/C=C/c3ccccc3)C2=O)cc1 (configuration not stated),4.7*
O=c1oc2c(-c3cccc(F)c3)cc(O)cc2s1,5*
SMILES,Dicer processing
Cc1ccc(CNc2nc3ccccc3n2CCN2CCOCC2)cc1,1.6
CC(C(=O)NNC(=O)C1CC1)n1nnc(-c2cc(C(F)(F)F)cc(C(F)(F)F)c2)n1 (configuration not stated),-5.9
N#Cc1ccc(C#CCOC(=O)Nc2ccccc2)cc1,-8
FC(F)(F)c1[nH]ncc1-c1nnnn1-c1ccccc1,3.3*
CN(C)CCNC(=O)N1c2ccccc2Sc2ccccc21,-0.21
Cc1cc(C)c(C#N)c(Nc2ccccc2C)n1,0.71
CCOc1ccc(C2CC(=O)NC(SCC(=O)OC(C)C)=C2C#N)cc1 (configuration not stated),0.96
O=S(=O)(CCN(Cc1cccs1)S(=O)(=O)c1ccc(Cl)cc1)c1ccc(Cl)cc1,1.7
O=c1cc(O)c2cccc3c4ccccc4n1c23,0.96
CC1(C)Cc2nc(N3CCCC3)c(C#N)cc2CO1,-1.8
CC(C)(C)c1ccc(-c2n[nH]c(S(C)(=O)=O)c2C#N)cc1,-1
O=[N+]([O-])c1ccc(N/N=C2\CCSc3ccc(Cl)cc32)cc1,0.41
Fc1ccc(-c2cn3cc(Cc4ccc(Br)cc4)sc3n2)cc1,3.4*
S=c1[nH]nc(Cc2n[nH]c(=S)n2-c2ccccc2)n1-c1ccccc1,3.3*
COc1cc(C(=O)N(CCC#N)C2CC(C)CC(C)(C)C2)cc(OC)c1OC (configuration not stated),-0.67
OC(c1nc2ccc(Cl)cc2[nH]1)C(O)c1nc2ccc(Cl)cc2[nH]1 (configuration not stated),0.11
CSc1sc(C(=O)Nc2ccc(F)cc2F)c(-c2cccs2)c1C#N,-0.72
O=C(CSc1nc(-c2ccc(F)cc2)cc(C(F)(F)F)n1)NCCCn1ccnc1,0.46
Cc1c(S(=O)(=O)N2CCN(C3c4ccccc4-c4ccccc43)CC2)cnn1-c1ccccc1,-2.2
Cc1cc(=O)[nH]c(SCc2ccccc2Cl)n1,2.5
O=C(NCCCn1ccnc1)c1sc2ccccc2c1Cl,-0.58
O=C(O)C1=C(C(=O)Nc2ccccc2)SCCS1,-0.77
O=C(O)c1cc2ccc3ccccc3c2s1,4.1*
CS(=O)(=O)c1ccc2sc(NC(=O)c3cc4ccccc4o3)nc2c1,-0.08
CCc1ccc(CN2CCN(S(C)(=O)=O)CC2)cc1,3.7*
SMILES,Dicer processing
Cn1c2c(c(=O)n(C)c1=O)CN(Cc1ccc(F)cc1)CN2,4.3*
NNC(=O)c1[nH]ncc1-c1ccc(Cl)cc1Cl,-1.4
Cc1c(CNC(=O)c2cnn3c2NC(c2ccc(Br)cc2)CC3C(F)(F)F)cnn1C (configuration not stated),0.01
CCOc1cc(C2N=C(N)Nc3nc4ccccc4n32)ccc1O (configuration not stated),2.4
Cc1cc(C)c2c(N)c(C(=O)c3ccccc3)sc2n1,-0.42
CSc1nc(N/C=C2\C(=O)c3sccc3N(C)S2(=O)=O)nc(C2CC2)n1,0.14
CCCCOC(C)n1ccc(=O)[nH]c1=O (configuration not stated),0.74
Cc1cccc(C)c1NC(=O)c1cnc(Sc2ccccc2)cc1C(F)(F)F,-1.1
CC(C)c1ccc(NNC(N)=S)cc1,0.04
CC(C)Cn1c(SCC(=O)c2ccc(Br)cc2)nc2ccccc2c1=O,-1.2
CC(C)(C)OC(=O)NCCN=Cc1ccc(O)cc1,-1.4
Nc1nc2ccc(-c3nc4ccccc4o3)cc2s1,1.8
O=C(O)CCC(=O)N1CCCc2ccccc21,2.3
O=[N+]([O-])c1cc(C(F)(F)F)ccc1Oc1ccc(-c2ncon2)cc1,-0.49
CCN1C(=O)C2(/C(=C(/O)c3ccc(OC)cc3)C(=O)C(=O)N2CCCOC)c2ccccc21 (configuration not stated),2
Cc1cccc(-n2ncc3ccccc3c2=O)c1,4.2*
CCCCOC(=O)C1=C(C)NC2=C(C(=O)CCC2)C1c1cc2c(cc1Cl)OCO2 (configuration not stated),-0.17
Cc1nc(-c2cccs2)sc1C(=O)NNC(=O)Nc1ccc(Cl)cc1,0.9
COc1ccc(OC)c(C2SCCN2S(=O)(=O)c2ccc(C)cc2)c1 (configuration not stated),-0.82
Brc1cc(Br)c(-c2sc(Br)cc2Br)s1,0.85
CC(=O)CSc1nnc2sc3ccccc3n12,-0.21
FC(F)(F)c1ccc(-c2nnc(-c3ccc4nccnc4c3)o2)cc1,-0.74
CCOc1cc(-c2cc(=O)c3ccccc3o2)ccc1O,-0.81
OC[C@H]1O[C@@H](Oc2ccccc2)[C@H](O)[C@@H](O)[C@@H]1O,1.7
NC(=O)C1CCN(c2ncc(Cl)cc2C(F)(F)F)CC1,-1.3
